# Hit rate of the full screen: of about 360,000 compounds, about 3,800 (1.1%) were called active. This is one part of a sample in which actives are shown more often than they occur.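 How the source made its calls: active means compounds causing at least 50% loss of cell viability in the single-dose screen, relative to plate controls; inactive means the rest.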
# Assay: TRAIL-exposed caspase-8 expressing cell killing – NB7+C8 cells, ATPlite luminescence, TRAIL sensitizer project, primary screen (AID 624354)
# Conditions: at 10 µM, active compounds read high
row,SMILES,"inhibition (viability loss, TRAIL sensitization)"
1,CCOc1ccc(Br)cc1S(=O)(=O)Nc1ccc(C(=O)OC(C)C(=O)N(C)c2ccccc2)cc1 (stereo not drawn),9.56% (inactive)
2,O=S(=O)(Cc1ccccc1)c1nc2ccccc2n1Cc1ccccn1,-8.41% (inactive)
3,COC(=O)c1ccc(COC(=O)c2cnc(Cl)c(Cl)c2)cc1,1.15% (inactive)
4,COc1ccc(/C=C/c2noc(-c3ccccc3OC(C)=O)n2)cc1,12.1% (inactive)
5,Cc1ccc(CNC(=O)Cn2cnc3c(NCc4ccccc4)ncnc32)o1,20.3% (inactive)
6,CCN(C(=O)COc1ccc(C(=O)c2ccccc2)cc1)c1ccccc1,5.81% (inactive)
7,COc1cc(C(=O)N2CCOC23CCN(Cc2ccccc2)CC3)cc(OC)c1OC,-0.803% (inactive)
8,Cn1c(=NC(=O)c2cnccn2)sc2ccccc21,61.8% (active)
9,CC(C)CCC(C)NC(=O)c1ccc2nccnc2c1 (stereo not drawn),13.2% (inactive)
10,CC(C)CCNC(=O)c1ccc2c(Cl)c3c(nc2c1)CCC3,63.8% (active)
11,CS(=O)(=O)N(CC(=O)N1CCN(c2ccc(F)cc2)CC1)C1CCCCC1,-11.1% (inactive)
12,COc1cc2c(cc1OC)C(C)N(S(=O)(=O)c1cnc(Cl)c(Cl)c1)CC2 (stereo not drawn),75.2% (active)
13,O=[N+]([O-])c1ccc(C=Nc2ccc(Cl)cc2Cl)s1,53.8% (active)
14,NN=C(NN=Cc1ccccc1)c1ccccc1,12.4% (inactive)
15,COc1ccc(-c2cc3ccc(OCc4nn[nH]n4)cc3oc2=O)cc1,56.7% (active)
16,Cc1c(C2=CCN(S(=O)(=O)c3ccc(Cl)cc3)CC2)c2ccccc2n1C,9.41% (inactive)
17,Cc1ccccc1C(=O)NNC(=O)CN1C(=O)c2ccccc2C1=O,-2.34% (inactive)
18,CCCCN(CC)C(=O)CN(C)S(=O)(=O)c1cccc2nsnc12,4.95% (inactive)
19,COc1ccc(C(=O)/C=C/Nc2ccccn2)cc1,73.3% (active)
20,O=C(CCCCCCCC(=O)N1CCCCC1)N1CCCCC1,1.6% (inactive)

row,SMILES,"inhibition (viability loss, TRAIL sensitization)"
1,Cc1c(Br)c([N+](=O)[O-])nn1CC(=O)N1CCN(Cc2ccccc2)CC1,-5.96% (inactive)
2,Cc1ccc(C(=O)Nc2ccc(C)c(S(=O)(=O)N(C)C)c2)s1,61.7% (active)
3,CC[C@H](C)[C@@H](C(=O)N1CCNCC1)n1cc([C@@H](N)Cc2ccc(O)cc2)nn1,-6.33% (inactive)
4,COc1ccc(CCNC(=O)CSc2nc(-c3ccc(OC)c(OC)c3)ccc2C#N)cc1,28% (inactive)
5,COc1ccc2c(c1)cc1n2CCN=C1NN,6.58% (inactive)
6,O=C(NCc1ccccc1)C1C(=O)N(Cc2ccccc2)C(=O)C1C1(O)CCCC1 (stereo not drawn),-9.54% (inactive)
7,COc1ccc2occ(C(=O)c3ccc(N=C(C)N(C)C)cc3)c2c1,10.5% (inactive)
8,CSCCC(NS(=O)(=O)c1ccccc1F)C(=O)N1CC=C(c2ccccc2)CC1 (stereo not drawn),15.4% (inactive)
9,COc1ccc(-n2nnnc2-c2nc3ccccc3s2)cc1,64.4% (active)
10,O=C(c1ccc(F)cc1)n1c(=S)nc2ccccn21,83% (active)
11,Brc1ccc(-c2csc(N/N=C/c3cccnc3)n2)cc1,2.52% (inactive)
12,COc1ccc(/C=N/NC(=O)C(C)N(c2ccc(OC)cc2)S(C)(=O)=O)cc1 (stereo not drawn),-5.4% (inactive)
13,CC(C)(C)c1nc2ccccc2c(=O)n1N1C(=O)c2ccccc2C1=O,11.4% (inactive)
14,Cc1nn(CC(=O)NCCc2ccccc2)c(=O)c2cc3occc3n12,-1.06% (inactive)
15,COc1ccc(Br)cc1CN(C)C(=O)C1CC(=O)N(C2CCCC2)C1 (stereo not drawn),-13.6% (inactive)
16,CCn1cc(-c2cc(C(=O)O)on2)c(C)n1,-6.48% (inactive)
17,COc1ccc([C@H]2CC(=O)C[C@@H](CCn3cc(CC4CCCC4)nn3)O2)cc1,6.31% (inactive)
18,Cc1nc2ccccc2n1C(=O)N1CCOCC1,-8.36% (inactive)
19,CC(=O)Nc1ccc(C(=O)NNC(=O)CCCCC(=O)NNC(=O)c2ccc(NC(C)=O)cc2)cc1,-1.99% (inactive)
20,Cc1ccc(-c2cc(C(=O)NCc3cn(C)nc3C)c3cc(Br)ccc3n2)cc1,12.3% (inactive)

row,SMILES,"inhibition (viability loss, TRAIL sensitization)"
1,CCCc1cc(C(=O)Nc2ccc(Cl)cn2)cs1,48.6% (inactive)
2,Cc1ccc(OCCNC(=O)CN2C(=O)NC3(CCCC3)C2=O)cc1,-18.7% (inactive)
3,CC(=O)c1nnn(-c2ccc(Cl)cc2C#N)c1C,2.75% (inactive)
4,O=C(CP(=O)(c1ccccc1)c1ccccc1)N1CCOCC1,-4.37% (inactive)
5,CCOC(=O)c1c(Cc2ccc(Cl)cc2)c[nH]c1C,-5.16% (inactive)
6,Clc1ccc(COn2c(-c3ccc(Cl)cc3Cl)nc3ncccc32)cc1,7.77% (inactive)
7,Cc1ccc(NC(=O)c2ccc(Oc3ncccn3)cc2)cc1,1.61% (inactive)
8,CN(Cc1ccccc1)C(=O)COC(=O)/C=C/c1ccc2c(c1)OCO2,-10.8% (inactive)
9,C=CCc1c(C)nc2cc(-c3ccccc3)[nH]n2c1=O,30.8% (inactive)
10,Cc1ccc(C(C)C)c(OCCSc2nc3ccccc3n2CC(=O)O)c1,-6.21% (inactive)
11,COC(=O)Cc1ccc(OC2(C)CCN(Cc3ccc4c(c3)OCCO4)C2)cc1 (stereo not drawn),-7.8% (inactive)
12,COC(=O)CCSc1nccn1Cc1ccccc1,-2.49% (inactive)
13,N#Cc1c(-c2cccs2)nc(SCC(=O)c2ccc(Br)cc2)[nH]c1=O,-12.9% (inactive)
14,Cc1ccc(Cc2c(-c3ccccc3)nc3ccc(Cl)cn23)cc1,8.97% (inactive)
15,Cc1ccc(-c2ccc(=O)n(CC(=O)NCCCN3CCCCC3)n2)cc1,16% (inactive)
16,CN(CCO)c1ccc(/C=N/Nc2nncc3ccccc23)cc1,95.3% (active)
17,COc1ccc(CC(N)c2csc(NC(=O)Nc3ccc(C(C)C)cc3)n2)cc1 (stereo not drawn),92.1% (active)
18,CC(=O)c1sc(NC(=O)c2ccc(C)cc2)nc1C,68.3% (active)

# Source: PubChem BioAssay AID624354 (Sanford-Burnham Center for Chemical Genomics, 2012)
